From PubChem BioAssay (NCI)
About 83,000 compounds went through this panel and 20% of them were active in at least one assay; those are over-represented in the sample as a whole.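 Assay: single dose, 48 h. Readout: percent growth (0 = no net growth; negative = cell death). Active: <10.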 A number with no mark means an inactive call. Calls of active or inactive are those of the source.

system: HOP-92 NSCLC; assay: NCI-60 one-dose screen, 48 h (100 = growth as untreated, 0 = no growth, -100 = all killed); conditions: 10 µM unless noted

SMILES | growth
O=C(CC1(O)C(=O)N(Cc2ccccc2)c2ccc(Cl)cc21)c1ccc(C(=O)NCC2CCC3(CC2)OOC2(CCCCC2)OO3)cc1 (stereo unspecified) | -73.2% (active)
CCOC(=O)CCC(NC(=O)C(Cc1ccc(N(CCCl)CCCl)cc1)NC=O)C(=O)OCC (stereo unspecified) | -2.74% (active)
COC(=O)[C@@H](C)C[C@H](Cc1ccccc1)NC(=O)c1csc([C@@H](C[C@H](C(C)C)N(C)C(=O)[C@@H](NC(=O)C23CC(NC(C)=O)(C2)C3)C2CC2)OC(C)=O)n1 | 38.5%
COC(=O)[C@]12CCC(C)(C)C[C@H]1[C@H]1C(=O)C[C@@H]3[C@@]4(C)C[C@@]5(CC(C)(C)[C@@H]4CC[C@@]3(C)[C@]1(C)CC2)OO[C@@](C)(C(F)(F)F)O5 | 98.8%
CNC(=O)Oc1ccc(N(C)C)cc1C(C)C | 100%
COc1ccc(/C=C\c2cc(OC)c(OC)c(OC)c2)cc1OCC(=O)Nc1nc2ccc(C(F)(F)F)cc2s1 | 46.6%
O=C(CC1(O)C(=O)N(Cc2ccccc2)c2ccc(F)cc21)c1ccc(C(=O)NCC2CCC3(CC2)OOC2(CCCCC2)OO3)cc1 (stereo unspecified) | -71.8% (active)
c1cnc2[nH]cc(-c3csc(-c4cn(CCCCN5CCCCC5)c5ccccc45)n3)c2c1 | 48.3%
COc1ccc(NC([Se])=NC23CC4CC(CC(C4)C2)C3)cc1 | -6.73% (active)
Clc1cccc(Cl)c1Cl | 113%
C[C@]12CCc3sc(-c4ccccc4O)nc3C1=CC[C@@H]1[C@@H]2CC[C@]2(C)C(=O)CC[C@@H]12 | 115%
